Out of some 310,000 compounds screened, about 14,000 (4.5%) showed an effect of 50% or more. The effect is printed as a negative number. The sample holds strong results, similar compounds and a random draw of the others, so the mix is not that of the screen.
What follows are molecules tested against human ether-à-go-go-related gene (hERG) potassium channel (human, UniProt Q12809) (assay: primary screen, population patch clamp on CHO cells stably expressing hERG; higher = less effect of the substance).
Sequence of human ether-à-go-go-related gene (hERG) potassium channel (Q12809 whole entry, looked up): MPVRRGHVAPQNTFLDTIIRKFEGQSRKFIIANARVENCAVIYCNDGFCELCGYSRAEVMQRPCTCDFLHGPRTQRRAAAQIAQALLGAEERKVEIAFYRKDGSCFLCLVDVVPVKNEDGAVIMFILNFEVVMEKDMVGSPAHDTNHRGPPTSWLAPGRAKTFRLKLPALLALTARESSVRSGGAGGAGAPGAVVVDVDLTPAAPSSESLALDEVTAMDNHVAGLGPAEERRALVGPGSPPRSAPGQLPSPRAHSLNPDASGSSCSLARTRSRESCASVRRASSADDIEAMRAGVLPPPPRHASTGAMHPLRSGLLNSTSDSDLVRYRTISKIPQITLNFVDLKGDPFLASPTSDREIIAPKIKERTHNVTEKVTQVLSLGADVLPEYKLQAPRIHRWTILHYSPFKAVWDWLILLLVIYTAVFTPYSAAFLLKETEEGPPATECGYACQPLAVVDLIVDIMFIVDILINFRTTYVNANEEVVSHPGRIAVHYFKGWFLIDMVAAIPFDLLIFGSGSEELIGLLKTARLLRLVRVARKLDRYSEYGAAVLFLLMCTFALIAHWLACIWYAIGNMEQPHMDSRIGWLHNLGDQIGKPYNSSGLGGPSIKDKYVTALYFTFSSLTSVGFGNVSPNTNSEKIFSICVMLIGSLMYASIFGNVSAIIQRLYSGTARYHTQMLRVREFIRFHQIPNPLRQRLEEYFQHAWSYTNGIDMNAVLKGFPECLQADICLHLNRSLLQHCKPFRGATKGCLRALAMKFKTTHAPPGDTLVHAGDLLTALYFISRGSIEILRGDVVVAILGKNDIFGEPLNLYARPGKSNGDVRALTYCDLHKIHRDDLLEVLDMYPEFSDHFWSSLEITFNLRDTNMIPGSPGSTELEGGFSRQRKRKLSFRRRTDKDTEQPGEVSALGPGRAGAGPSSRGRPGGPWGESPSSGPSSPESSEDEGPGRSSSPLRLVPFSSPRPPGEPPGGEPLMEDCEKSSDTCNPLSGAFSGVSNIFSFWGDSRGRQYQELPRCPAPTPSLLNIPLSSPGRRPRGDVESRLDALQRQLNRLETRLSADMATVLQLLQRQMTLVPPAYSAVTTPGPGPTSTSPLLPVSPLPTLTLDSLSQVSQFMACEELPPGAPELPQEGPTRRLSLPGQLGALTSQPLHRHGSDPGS
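Also: peak tail current of the secondary pulse compared with the same well before compound.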

| SMILES | hERG current change (%, negative = inhibition) at 10uM |
| --- | --- |
| CC(=O)N1CCN(CC(=O)Nc2c(Cl)cc(Cl)cc2Cl)CC1 | -54.2% |
| COc1ccccc1-c1coc2c(CN3CCN(CCO)CC3)c(O)ccc2c1=O | 17.7% |
| O=C(c1ccc(Cl)c(S(=O)(=O)N2CCCCC2)c1)N1CCCCC1 | -31.7% |
| C/C=C(\C)CN1CCC(n2nccc2NC(=O)CCCc2ccccc2)CC1 | -62.9% |
| CCc1nnc(NC(=O)CSc2nnc(CSc3nc(C)cc(C)n3)o2)s1 | 3.21% |
| Cn1c(SCC(=O)Nc2ccccc2F)nc2c(c1=O)SCC2 | -9.41% |
| CCOC(=O)c1ccc(NC(=O)c2ccc(C)c(S(=O)(=O)N3CCOCC3)c2)cc1 | -33.4% |
| CCN(CC)S(=O)(=O)c1cc(NC(=O)C2CCN(c3ncnc4sc(C)c(C)c34)CC2)ccc1Cl | 23.3% |
| COC(=O)C1=C(C(=O)c2ccccc2)C(c2cccs2)n2nnnc2N1 (stereo not drawn) | 19.8% |
| CCCCn1c(NC(=O)c2ccc(Br)o2)c(C(=O)OCC)c2nc3ccccc3nc21 | -53.8% |
| CCNc1c(NS(=O)(=O)c2ccc(OC)cc2)c(=O)oc2ccccc12 | -24.3% |
| O=C(OCC(=O)c1ccc[nH]1)c1ccc(Cl)nc1 | -5.61% |
| O=C(NC1CCCCC1)N1CCc2[nH]c3ccccc3c2C1 | 3.15% |
| CCCCN=Cc1sc2ccc(OCC)cc2c1O | 3.66% |
| Cc1ccccc1-c1nc(S(=O)(=O)c2ccc(Cl)cc2)c(NCCN2CCOCC2)o1 | -20.2% |
| CN(C)c1ccc(-c2nc3ccccc3n2C)cc1 | -49.9% |
| Clc1ccc(-c2nc(N3CCCCC3)nc3ccccc23)cc1 | 4.29% |
| O=C(Cc1ccccc1)NCC(=O)N1CCCCCC1 | 9.71% |
| O=C(O)c1cc(-n2[nH]c(=O)c3ccccc3c2=O)ccc1Cl | 21.3% |
| CCSc1ccc2c(c1)N(CCCN1CCN(C)CC1)c1ccccc1S2.O=C(O)CC(O)C(=O)O | -54.2% |

| SMILES | hERG current change (%, negative = inhibition) at 10uM |
| --- | --- |
| Cc1ccc(OCCn2cc(/C=N/NC(=O)c3ccncc3)c3ccccc32)cc1 | -7.64% |
| O=C(CCCCCn1c(=O)[nH]c2ccccc2c1=O)N1CCN(Cc2ccc3c(c2)OCO3)CC1 | -71.7% |
| COc1ccc(N2CCN(Cc3nc4ccccc4n3C)CC2)cc1 | -18.2% |
| O=C(Nc1ncc(C(F)(F)F)cc1Cl)c1ccc(S(=O)(=O)N2CCOCC2)cc1 | -13.4% |
| Cc1ccc(S(=O)(=O)NNC(=O)Cc2cccn2C)cc1 | 11.2% |
| COc1cccc(N2CCN(C(=O)c3ccc(CS(=O)Cc4ccc(Cl)cc4)o3)CC2)c1 (stereo not drawn) | -41.8% |
| Cn1c2c(c(=O)n(C)c1=O)C(NC(=O)c1ccco1)(C(F)(F)F)C(=O)N2 (stereo not drawn) | 16.3% |
| CCSc1nnc(CNc2ccc(F)cc2)n1CC1CCCO1 (stereo not drawn) | -15.1% |
| O=C(CN1CCN(S(=O)(=O)c2ccc(F)cc2)CC1)Nc1cc(C(F)(F)F)ccc1Cl | -4.15% |
| CC(=NCCCn1ccnc1)c1c(-c2ccccc2)[nH]n(-c2nc3ccccc3s2)c1=O | -70.8% |
| O=C(Cn1nc(Cc2cccnc2)c2ccccc2c1=O)N1CCN(c2ccccn2)CC1 | -23.1% |
| Nc1nc(CN2CCCCCC2)nc(Nc2ccc(F)cc2)n1 | -70.8% |
| COc1ccc(C(=O)NCCc2ccc(Cl)cc2)cc1S(=O)(=O)N1CCCCC1C (stereo not drawn) | -52.3% |
| CCCC(=O)NC(=S)Nc1cccc(NC(=O)c2ccc(Cl)cc2Cl)c1 | 11.6% |
| O=[N+]([O-])c1ccc(CSc2nc3ccccc3[nH]2)cc1 | -54.2% |
| CN(CC(=O)Nc1ccccc1Cl)C(=O)CN1C(=O)NC(c2ccccc2)(c2ccccc2)C1=O | -66.8% |
| N#Cc1ccc(OCCN2C(=O)NC3(CCSC3)C2=O)cc1 (stereo not drawn) | -57.2% |
| Cc1cc(C)c(C(=O)O)c(Cl)n1 | 5.94% |
| CCOC(=O)C1=C(SCC(=O)Nc2ccccc2)NC(=O)C(C#N)C12CCCCC2 (stereo not drawn) | -5.43% |
